Calls of active or inactive are those of the source. The limit is not given here; nearly all actives have IC50 up to about 12 µM.
test: mitochondrial permeability transition pore inhibitors, dose response, biochemical, absorbance, isolated mitochondria, dry powder samples (AID 720722); settings: isolated mitochondria swelling

IC50, active:
N=c1sccn1CC(=O)Nc1cccc(Oc2ccccc2)c1 2.92 µM, Cc1cc(C)c2nc(N(CCCN(C)C)C(=O)c3ccc(S(=O)(=O)N4CCCCCC4)cc3)sc2c1 2.07 µM, C=CCNCCCOc1ccc(C)cc1Br 11.6 µM, Cc1ccc2nc(N(CCCN(C)C)C(=O)CCc3ccccc3)sc2c1 1.58 µM, CNCCC=C1c2ccccc2CCc2ccccc21 8.45 µM, N#Cc1c(NCCN)nc(-c2ccco2)c2c1CCCC2 8.12 µM, CC(C)(C)c1ccccc1OCCCCCNCCO 3.67 µM, CN1CCC[C@@H]1CCO[C@](C)(c1ccccc1)c1ccc(Cl)cc1 4.43 µM, CCN(CC)CCCN=Cc1c(O)n(Cc2ccccc2)c(=O)c2ccccc12 3.34 µM, COC(=O)c1c(NC(=O)C2CCCCC2)sc2c1CC(C)(C)NC2(C)C 3.64 µM, COCCCNCCCOc1ccc(Cl)cc1C(C)(C)C 4.04 µM, COc1cc(CNCCO)cc(Cl)c1OCc1ccccc1Cl 2.69 µM, CCN(CC)c1ccc(NC(=O)c2cc(Cl)ccc2OC)cc1 5.7 µM, CN(C)CCCN1c2ccccc2Sc2ccc(Cl)cc21 2.5 µM, Cc1ccc2nc(N(CCN(C)C)C(=O)/C=C/c3cccs3)sc2c1 3.33 µM, CCOC(=O)N1CCN(S(=O)(=O)c2ccc(C(=O)N(CCCN(C)C)c3nc4c(C)c(C)ccc4s3)cc2)CC1 5.28 µM, C=CCNCCOc1ccc(C(C)(C)c2ccccc2)cc1 12.4 µM, Cc1cc(C)c2nc(N(CCCN(C)C)C(=O)C3=COCCO3)sc2c1 3.11 µM, COc1ccc(-n2cc(CNC3CCN(C)CC3)c(-c3cccc(F)c3)n2)cc1 2.03 µM, COc1cc(NC(=O)c2cc(-c3cccc(O)c3)on2)cc(OC)c1OC 0.391 µM, COc1ccc(C)c2sc(N(CCCN(C)C)C(=O)CS(=O)(=O)c3ccc(F)cc3)nc12 3.9 µM, C=CCNCCOCCOc1ccc(Cl)cc1C(C)(C)C 4.04 µM, COc1ccc(Cl)cc1C(=O)Nc1ccc(CN2CCCCC2)cc1 5.08 µM, O=C(CC1NCCc2ccccc21)Nc1ccc(Cl)cc1 (stereo not given) 2.78 µM, CC1CCCN(CCC(=O)c2ccc(Br)cc2)C1 (stereo not given) 3.14 µM

Reference: PubChem BioAssay AID720722 (Molecular Libraries Program, Specialized Chemistry Center, …, 2013)
